Experiment [1] has as its system PRMT1 (protein arginine N-methyltransferase 1). Put plainly: PRMT1 binders on small-molecule microarrays, primary screen, biochemical, small-molecule microarray, 635 nm fluorescence (AID 1088).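 Also: binding of Prmt1 protein to compounds spotted on small-molecule microarray slides.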 Particulars: small-molecule microarray binding, higher = more signal.
A short description of experiment [2]: yeast growth modulation, basal conditions, primary screen, YJM789 clinical isolate, OD600, 24 h (AID 1089).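 Also: growth of clinical yeast isolate S. cerevisiae YJM 789 seeded 1000 cells per well; test concentration not given here.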 Conditions: S. cerevisiae YJM789 growth, higher = more signal, called active from +8 up or from −8 down.
The nature of experiment [3]: fission yeast growth modulation, primary screen, strain 972, OD600, 24 h, no modulator (AID 1090).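 Also: basal condition with compound alone and no growth modifier present; test concentration not given here.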 Conditions: S. pombe 972 growth, higher = more signal, called active from +8 up or from −8 down.
Experiment [4] is described as follows: S. cerevisiae growth modulation with rapamycin, primary screen, strain BY4716, OD600, 96 h (AID 1091). Also: test concentration not given here. Particulars: higher = more signal, called active from +8 up or from −8 down.
In experiment [5] the target is Torsin-1A-interacting protein 2 (Homo sapiens) (UniProt Q8NFQ8). Put plainly: LULL1 binders on small-molecule microarray, primary screen, cell lysate, human LULL1 lysate, 635/667 nm fluorescence (AID 1092).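 Also: probe is lysate of COS7 cells overexpressing human LULL1; score merges per-feature 667 nm fluorescence with signal-to-noise.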 Conditions: hLULL1 lysate binding, 635 nm fluorescence, higher = more signal.
The nature of experiment [6]: E. coli growth modulation, two-sided OD650, primary screen, E. coli filamentation project, strain DRC41, 24 h (AID 1093).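 Also: MC1000 strain lacking acrAB efflux and sulA so SOS filamentation is blocked; test concentration not given here.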 Conditions: OD650, 24 h, higher = more signal, called active from +8 up or from −8 down.
The nature of experiment [7]: small-molecule microarray binders of probe aLefty2, primary screen, biochemical, biotinylated probe, 635/667 nm fluorescence (AID 1094).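 Also: score merges spot fluorescence near 667 nm with spot signal-to-noise ratio.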 Particulars: higher = more signal.
Experiment [8] relates to Noggin (protein binding on small-molecule microarray). Put plainly: Noggin binders on small-molecule microarray, primary screen, biochemical, 635/667 nm fluorescence (AID 1095).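 Also: score merges 667 nm feature fluorescence with signal to noise over triplicate slides.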 Particulars: 635 nm fluorescence, higher = more signal.
Experiment [9] addresses Neurogenic locus notch homolog protein 3 (Homo sapiens) (UniProt Q9UM47). Put plainly: NOTCH3 binders on small-molecule microarray, primary screen, biochemical, 635/667 nm fluorescence (AID 1096). Particulars: NOTCH3 binding, 635 nm fluorescence, higher = more signal.
Experiment [10] in a line: small-molecule microarray binders of probe aEGFR, primary screen, biochemical, biotinylated probe, 635/667 nm fluorescence (AID 1097).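 Also: probe is a biotinylated anti-EGFR antibody binding compounds printed on slides; score combines fluorescence near 667 nm and signal to noise of each spot.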 Particulars: higher = more signal.
Experiment [11] has as its system Plasmodium falciparum Sir2 (PF13_0152, Sir2A). Put plainly: pfSir2 binders on small-molecule microarrays, primary screen, biochemical, small-molecule microarray, 635 nm fluorescence (AID 1098).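 Also: score merges spot fluorescence intensity with its signal-to-noise ratio.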 Particulars: small-molecule microarray binding, fluorescence 635 nm; higher = more signal.
Experiment [12] is described as follows: small-molecule microarray binders of probe aDKK1, primary screen, biochemical, biotinylated probe, 635/667 nm fluorescence (AID 1099).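 Also: score merges 667nm spot fluorescence with signal to noise across triplicate slides; reference of the scale not given here.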 Conditions: higher = more signal.
Experiment [13] is described as follows: small-molecule microarray binders of probe aCHRDL2, primary screen, biochemical, biotinylated probe, 635/667 nm fluorescence (AID 1100). Conditions: higher = more signal.
Experiment [14] is described as follows: splicing luciferase reporter signal modulators, primary screen, spliceosome inhibition project, cell-based, HEK293, splice +/- reporter (AID 1101).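 Also: HEK293 cells carrying a splicing-competent luciferase reporter gene; test concentration not given here.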 Conditions: luminescence, 24 h, higher = more signal, called active from +8 up or from −8 down. (In general: In a reporter assay the amount or activity of a reporter protein is the signal.)
Experiment [15] concerns the target Fibroblast growth factor 10 (Homo sapiens) (UniProt O15520). In words: FGF10 binders on small-molecule microarrays, primary screen, biochemical, small-molecule microarray, 635 nm fluorescence (AID 1102). Conditions: FGF10 binding, fluorescence 635 nm, higher = more signal.
In experiment [16] the test system is glycogen synthase kinase-3 (GSK3A per assay name; protocol says GSK3B). Put plainly: GSK3 binders on small-molecule microarrays, primary screen, biochemical, small-molecule microarray, 635 nm fluorescence, GSK3A (AID 1103). Also: the record names both GSK3A and GSK3B. Conditions: small-molecule microarray binding, fluorescence 635 nm; higher = more signal.
The target in experiment [17] is Epidermal growth factor receptor (Homo sapiens) (UniProt P00533). Put plainly: EGFR binders on small-molecule microarrays, primary screen, biochemical, small-molecule microarray, 635 nm fluorescence (AID 1104).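 Also: score merges 667 nm emission intensity with spot signal to noise over triplicate slides.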 Particulars: EGFR binding, higher = more signal.
For experiment [18], the target named is Follistatin-related protein 3 (Homo sapiens) (UniProt O95633). Put plainly: FSTL3 binders on small-molecule microarrays, primary screen, biochemical, small-molecule microarray, 635 nm fluorescence (AID 1105).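 Also: score merges emission near 667 nm and signal to noise per printed spot across three slides.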 Particulars: FSTL3 binding, higher = more signal.
Experiment [19] addresses Dickkopf-related protein 1 (Homo sapiens) (UniProt O94907). Put plainly: DKK1 binders on small-molecule microarrays, primary screen, biochemical, small-molecule microarray, 635 nm fluorescence scan (AID 1106).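 Also: score merges emission near 667 nm with signal to noise over three replicate slides.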 Particulars: DKK1 binding, higher = more signal.
In experiment [20] the test system is Inhibin beta A chain (activin A). Put plainly: INHBA (activin A) binders on microarrays, primary screen, biochemical, small-molecule microarray, 635 nm fluorescence scan (AID 1107).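 Also: mouse activin A protein probed at 4.33 µg/mL on printed slides; score merges bound-protein fluorescence near 667 nm with spot signal-to-noise.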 Conditions: small-molecule microarray binding, higher = more signal.

The record followed here is PubChem BioAssay.

Molecules are shown by their SMILES. Calls of active or inactive are those of the source.

Chain of Torsin-1A-interacting protein 2 (Homo sapiens) (Q8NFQ8 whole entry, looked up): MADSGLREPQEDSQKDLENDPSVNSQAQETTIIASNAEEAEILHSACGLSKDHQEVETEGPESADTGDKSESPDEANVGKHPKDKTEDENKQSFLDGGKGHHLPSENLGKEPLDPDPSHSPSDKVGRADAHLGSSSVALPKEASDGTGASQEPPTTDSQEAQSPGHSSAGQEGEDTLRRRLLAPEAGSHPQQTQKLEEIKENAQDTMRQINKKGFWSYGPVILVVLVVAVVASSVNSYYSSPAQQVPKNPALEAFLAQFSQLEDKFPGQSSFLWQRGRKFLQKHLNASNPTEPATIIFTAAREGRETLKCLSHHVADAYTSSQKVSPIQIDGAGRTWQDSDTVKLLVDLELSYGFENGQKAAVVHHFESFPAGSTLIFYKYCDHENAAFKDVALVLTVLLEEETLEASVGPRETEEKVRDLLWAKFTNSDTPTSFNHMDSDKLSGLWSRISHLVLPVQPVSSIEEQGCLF
Chain of Dickkopf-related protein 1 (Homo sapiens) (O94907 whole entry, looked up): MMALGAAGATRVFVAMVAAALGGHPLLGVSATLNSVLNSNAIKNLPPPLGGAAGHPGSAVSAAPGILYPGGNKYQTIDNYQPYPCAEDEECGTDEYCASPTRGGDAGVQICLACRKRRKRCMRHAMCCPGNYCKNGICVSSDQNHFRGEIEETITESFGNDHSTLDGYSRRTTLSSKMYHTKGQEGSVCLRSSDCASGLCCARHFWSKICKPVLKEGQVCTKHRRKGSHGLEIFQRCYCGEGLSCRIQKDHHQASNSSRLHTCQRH
Chain of Neurogenic locus notch homolog protein 3 (Homo sapiens) (Q9UM47 whole entry, looked up): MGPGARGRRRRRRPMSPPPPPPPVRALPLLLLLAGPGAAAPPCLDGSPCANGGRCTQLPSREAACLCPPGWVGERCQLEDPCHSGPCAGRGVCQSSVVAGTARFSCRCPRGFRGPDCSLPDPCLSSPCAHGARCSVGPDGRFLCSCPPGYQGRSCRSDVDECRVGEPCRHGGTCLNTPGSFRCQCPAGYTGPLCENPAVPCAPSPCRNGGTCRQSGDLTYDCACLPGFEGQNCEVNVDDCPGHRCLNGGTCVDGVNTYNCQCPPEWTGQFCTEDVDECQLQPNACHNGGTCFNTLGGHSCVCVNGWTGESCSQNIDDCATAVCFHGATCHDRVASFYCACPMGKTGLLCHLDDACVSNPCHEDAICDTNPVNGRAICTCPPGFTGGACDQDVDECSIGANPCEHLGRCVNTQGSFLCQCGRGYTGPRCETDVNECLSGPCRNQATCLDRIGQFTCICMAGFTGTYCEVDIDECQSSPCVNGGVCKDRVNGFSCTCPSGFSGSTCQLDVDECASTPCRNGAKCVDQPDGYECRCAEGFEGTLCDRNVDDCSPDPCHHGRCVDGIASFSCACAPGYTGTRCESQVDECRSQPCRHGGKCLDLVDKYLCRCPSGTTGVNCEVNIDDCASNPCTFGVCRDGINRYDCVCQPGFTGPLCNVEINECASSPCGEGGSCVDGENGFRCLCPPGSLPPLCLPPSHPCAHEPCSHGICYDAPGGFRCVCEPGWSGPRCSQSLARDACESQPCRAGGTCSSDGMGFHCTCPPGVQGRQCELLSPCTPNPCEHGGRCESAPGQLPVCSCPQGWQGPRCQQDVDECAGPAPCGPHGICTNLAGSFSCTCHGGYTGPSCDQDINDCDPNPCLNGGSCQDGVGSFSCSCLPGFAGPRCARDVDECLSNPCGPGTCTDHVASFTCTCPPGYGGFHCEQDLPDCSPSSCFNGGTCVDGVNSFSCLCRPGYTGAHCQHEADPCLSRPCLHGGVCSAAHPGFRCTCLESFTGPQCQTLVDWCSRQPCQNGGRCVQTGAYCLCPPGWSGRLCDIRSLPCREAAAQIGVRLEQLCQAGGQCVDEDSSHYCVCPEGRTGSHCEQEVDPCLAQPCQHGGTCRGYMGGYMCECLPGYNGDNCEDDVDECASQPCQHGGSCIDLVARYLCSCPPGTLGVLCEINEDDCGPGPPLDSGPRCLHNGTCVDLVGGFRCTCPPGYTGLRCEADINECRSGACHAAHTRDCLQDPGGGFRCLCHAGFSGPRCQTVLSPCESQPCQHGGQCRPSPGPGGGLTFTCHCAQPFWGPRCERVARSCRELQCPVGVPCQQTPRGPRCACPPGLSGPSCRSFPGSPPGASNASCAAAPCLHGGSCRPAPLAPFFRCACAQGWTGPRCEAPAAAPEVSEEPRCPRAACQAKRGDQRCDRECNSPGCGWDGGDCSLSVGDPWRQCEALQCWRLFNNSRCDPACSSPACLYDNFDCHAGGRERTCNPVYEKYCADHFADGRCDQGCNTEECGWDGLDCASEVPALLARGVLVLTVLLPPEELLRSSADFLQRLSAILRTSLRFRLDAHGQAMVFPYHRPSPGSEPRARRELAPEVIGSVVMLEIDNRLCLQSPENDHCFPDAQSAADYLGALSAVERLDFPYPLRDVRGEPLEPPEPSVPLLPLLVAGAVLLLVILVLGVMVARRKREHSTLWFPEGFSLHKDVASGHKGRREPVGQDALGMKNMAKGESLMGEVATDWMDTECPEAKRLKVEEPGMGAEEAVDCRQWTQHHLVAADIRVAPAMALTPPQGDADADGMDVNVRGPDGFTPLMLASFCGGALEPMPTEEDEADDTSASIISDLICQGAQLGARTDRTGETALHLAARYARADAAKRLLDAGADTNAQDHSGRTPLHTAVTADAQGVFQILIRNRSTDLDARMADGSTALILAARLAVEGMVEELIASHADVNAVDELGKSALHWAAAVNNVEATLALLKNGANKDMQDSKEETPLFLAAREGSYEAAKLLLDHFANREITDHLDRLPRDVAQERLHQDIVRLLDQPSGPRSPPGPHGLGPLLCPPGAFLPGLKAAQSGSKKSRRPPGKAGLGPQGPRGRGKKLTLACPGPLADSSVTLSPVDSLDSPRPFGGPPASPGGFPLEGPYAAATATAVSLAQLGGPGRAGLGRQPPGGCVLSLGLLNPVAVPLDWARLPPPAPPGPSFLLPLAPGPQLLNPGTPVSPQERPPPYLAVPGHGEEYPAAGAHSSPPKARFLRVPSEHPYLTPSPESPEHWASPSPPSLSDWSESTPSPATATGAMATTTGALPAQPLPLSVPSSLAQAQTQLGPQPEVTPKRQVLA
Chain of Follistatin-related protein 3 (Homo sapiens) (O95633 whole entry, looked up): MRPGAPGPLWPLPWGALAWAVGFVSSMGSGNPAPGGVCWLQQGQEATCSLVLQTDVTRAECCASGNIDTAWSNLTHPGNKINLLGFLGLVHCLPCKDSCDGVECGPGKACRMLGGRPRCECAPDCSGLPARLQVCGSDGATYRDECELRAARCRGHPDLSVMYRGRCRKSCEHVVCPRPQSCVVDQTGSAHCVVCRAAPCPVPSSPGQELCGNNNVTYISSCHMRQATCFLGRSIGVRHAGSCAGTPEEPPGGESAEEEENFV
Chain of Epidermal growth factor receptor (Homo sapiens) (P00533 whole entry, looked up): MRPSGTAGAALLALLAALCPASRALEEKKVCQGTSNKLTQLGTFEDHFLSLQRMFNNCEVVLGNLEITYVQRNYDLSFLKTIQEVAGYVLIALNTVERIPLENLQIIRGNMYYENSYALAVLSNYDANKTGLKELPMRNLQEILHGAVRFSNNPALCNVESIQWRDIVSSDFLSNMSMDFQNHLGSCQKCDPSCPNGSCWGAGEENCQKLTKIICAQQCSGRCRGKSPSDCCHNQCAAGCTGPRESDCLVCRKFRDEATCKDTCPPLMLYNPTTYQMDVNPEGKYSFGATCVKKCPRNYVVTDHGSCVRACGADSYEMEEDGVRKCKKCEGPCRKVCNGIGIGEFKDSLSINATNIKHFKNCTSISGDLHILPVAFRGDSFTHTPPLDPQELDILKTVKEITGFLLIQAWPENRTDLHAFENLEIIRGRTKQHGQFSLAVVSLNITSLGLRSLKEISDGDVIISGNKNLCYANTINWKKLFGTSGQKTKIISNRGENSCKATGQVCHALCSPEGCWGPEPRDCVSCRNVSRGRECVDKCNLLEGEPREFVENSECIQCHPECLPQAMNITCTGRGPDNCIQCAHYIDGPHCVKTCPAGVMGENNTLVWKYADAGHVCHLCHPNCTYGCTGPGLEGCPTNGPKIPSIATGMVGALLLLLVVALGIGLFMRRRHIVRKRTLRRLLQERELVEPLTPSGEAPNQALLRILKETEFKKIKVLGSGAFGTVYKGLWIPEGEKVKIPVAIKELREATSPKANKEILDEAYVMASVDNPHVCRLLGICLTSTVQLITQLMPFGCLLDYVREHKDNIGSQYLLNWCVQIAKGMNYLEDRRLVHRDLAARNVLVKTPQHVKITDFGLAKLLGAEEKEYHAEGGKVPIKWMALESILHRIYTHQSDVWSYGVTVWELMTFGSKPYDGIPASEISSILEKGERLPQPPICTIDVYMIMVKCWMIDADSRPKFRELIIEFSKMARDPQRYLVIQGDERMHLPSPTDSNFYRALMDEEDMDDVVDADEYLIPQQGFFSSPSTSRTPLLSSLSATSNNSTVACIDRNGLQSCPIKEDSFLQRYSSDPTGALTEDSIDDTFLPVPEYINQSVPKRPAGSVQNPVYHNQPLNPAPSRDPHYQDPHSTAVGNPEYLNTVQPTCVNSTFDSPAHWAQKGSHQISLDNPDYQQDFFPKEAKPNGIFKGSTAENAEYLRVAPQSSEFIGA
Chain of Fibroblast growth factor 10 (Homo sapiens) (O15520 whole entry, looked up): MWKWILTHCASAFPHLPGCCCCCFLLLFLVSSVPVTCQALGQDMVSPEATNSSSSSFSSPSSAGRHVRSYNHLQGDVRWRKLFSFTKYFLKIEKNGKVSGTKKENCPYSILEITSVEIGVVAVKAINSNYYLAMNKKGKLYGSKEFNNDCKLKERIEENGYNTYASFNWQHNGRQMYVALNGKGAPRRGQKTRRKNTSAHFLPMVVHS

`CC(C)=NOC[C@@H](C)[C@H](OCc1ccccc1)C(C)C`: the composite z-score was -0.465 in experiment [1]; -0.602 in experiment [5]; -0.127 in [7]; 1.06 in [8]; -1.12 in experiment [9]; -0.0656 in [10]. For the same compound, the composite z-score was -0.229 in experiment [11]; -0.0423 in experiment [12]; 0.631 in experiment [13]; -0.822 in experiment [15]; -1.06 in experiment [16]; -0.602 in experiment [17]. For the same compound, the composite z-score is -0.664 in experiment [18], -0.355 in [19] and 0.927 in experiment [20]. The z-score in [2] was 0.682 (inactive); in experiment [3], -0.207 (inactive); in experiment [4] it was 0.752 (inactive); in experiment [6], 0.0184 (inactive); in experiment [14], -0.159 (inactive).
Regarding `COc1cccc([C@H]2Oc3ccc(OC)cc3C(=NO[C@@H]3O[C@H](COC(C)=O)[C@@H](OC(C)=O)[C@H](OC(C)=O)[C@H]3OC(C)=O)[C@@H]2O)c1`, the composite z-score in experiment [1] was 0.102; in [5], -0.0867; in [7] it was -0.119; in experiment [8], 0.35; in experiment [9], 0.615; in [10], 0.0009. In addition, the composite z-score in [11] was -0.531; in experiment [12] it was 0.0366; in [13] it was -0.0882; in experiment [15] it was 0.261; in experiment [16] it was -0.157; in [17] it was 0.344. Besides, the composite z-score in [18] is 0.0855; in experiment [19], 0.0647; in experiment [20], -0.43. For the same compound, the z-score in experiment [2] is -1.07 (inactive); in experiment [3], 1.14 (inactive); in experiment [4] it was -0.239 (inactive); in experiment [6] it was 0.373 (inactive); in experiment [14], 0.598 (inactive).
For `CC(C)=CCCC(C)=CCON=C1C[C@@H](O)[C@@H](O)[C@@H]2[C@@H]3C(=O)N(Cc4ccccc4)C(=O)[C@@H]3CC[C@H]12`, the composite z-score in experiment [1] is 1.06; in [5], 1.94; in experiment [7] it was -0.236; in [8], 0.608; in experiment [9] it was 0.811; in experiment [10] it was -0.034. In addition, the composite z-score is 0.639 in experiment [11]; -0.21 in experiment [12]; -0.659 in experiment [13]; 0.932 in experiment [15]; 1.12 in [16]; 0.611 in experiment [17]. The composite z-score in [18] is 1.14; in experiment [19], -0.523; in experiment [20], 1.11. The z-score is -0.574 (inactive) in experiment [2]; -1.58 (inactive) in [3]; -1.29 (inactive) in experiment [4]; -0.128 (inactive) in [6]; -1.83 (inactive) in experiment [14].
Consider `CCCCC#C[C@@H]1C=C[C@H](Oc2cc(OC)c(OC)c(OC)c2)[C@@H](COC(=O)OCC)O1`, for which the composite z-score was 0.314 in experiment [1]; -0.16 in [5]; -0.209 in experiment [7]; 0.229 in experiment [8]; -0.208 in experiment [9]; -0.162 in [10]. The composite z-score in experiment [11] is 0.589; in experiment [12], -0.328; in experiment [13] it was -0.619; in experiment [15], 0.306; in [16] it was -0.682; in experiment [17], 0.0389. In addition, the values for the composite z-score in experiment [18], in [19] and in [20] were -0.203, 0.514 and 0.444, respectively. The z-score in experiment [2] is 0.635 (inactive); in experiment [3], -2.19 (inactive); in experiment [4], 0.398 (inactive); in experiment [6], 0.934 (inactive); in [14] it was -0.696 (inactive).
As to `C[C@@H](c1ccccc1)N1C(=O)[C@H]2[C@H]3[C@H](O)[C@H](O)CC(=NO[C@@H]4O[C@H](CO)[C@@H](O)[C@H](O)[C@H]4O)[C@H]3CC[C@H]2C1=O`, the composite z-score in [1] is -0.997; in [5], 0.288; in [7] it was -0.0928; in experiment [8], 0.587; in experiment [9], 0.675; in [10], -0.0223. The composite z-score in experiment [11] is 0.249; in experiment [12], -0.155; in [13], -0.546; in experiment [15], 0.559; in [16] it was 0.783; in [17], 0.425. Besides, the composite z-score in [18] was 1.03; in experiment [19], 0.44; in experiment [20], 0.0882. The z-score in [2] was -0.264 (inactive); in [3], 1.06 (inactive); in experiment [4] it was 0.749 (inactive); in experiment [6], 0.466 (inactive); in experiment [14], 0.0641 (inactive).
